M1 PAM parental = M1 PAM counterscreen hit in parental CHO-K1 cells. 360,000 tested, 0.02% active. AID 602247. activation, % at 3 µM. ATP EC20, Fluo-8 calcium fluorescence; 0% at ATP EC20, 100% at ATP max;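 active = activation above the run cutoff, the mean activation of all test compounds plus 3 SD, cut at about 40% in these data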;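 note: peak over basal fluorescence ratio in a 140 s read after ATP addition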
CHRM1 PAM = positive allosteric modulators of human M1 muscarinic receptor; P11229; 360,000 tested, 0.088% active; CHO-K1 hM1, Fluo-8 calcium fluorescence, ACh EC20; 0% = ACh EC20, 100% = maximal ACh; activation, % at 3 µM; AID 588819; in the data active = activation above about 19%, passing the limit was not always enough
Target sequence (P11229 whole entry, looked up): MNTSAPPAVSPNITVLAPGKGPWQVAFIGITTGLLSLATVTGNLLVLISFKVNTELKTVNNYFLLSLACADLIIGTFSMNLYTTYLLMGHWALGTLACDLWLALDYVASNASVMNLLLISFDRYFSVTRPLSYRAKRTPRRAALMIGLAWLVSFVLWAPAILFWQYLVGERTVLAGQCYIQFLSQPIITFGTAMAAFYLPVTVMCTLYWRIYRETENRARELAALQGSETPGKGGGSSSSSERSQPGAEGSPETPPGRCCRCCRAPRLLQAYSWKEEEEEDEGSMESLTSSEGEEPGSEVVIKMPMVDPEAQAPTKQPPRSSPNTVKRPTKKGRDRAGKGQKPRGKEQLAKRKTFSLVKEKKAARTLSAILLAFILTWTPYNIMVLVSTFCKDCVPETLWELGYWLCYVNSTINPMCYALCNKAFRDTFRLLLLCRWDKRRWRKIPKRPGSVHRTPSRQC
M1 ag parental = M1 agonist counterscreen hit in parental CHO-K1 cells | Fluo-8 calcium fluorescence; scaled to maximal ATP response, vehicle zero | activation, % at 3 µM | 360,000 tested, 0.48% active; in the data active = activation above about 15%;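 note: untransfected CHO-K1 host cells lacking M1 receptor as counterscreen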
CHRM1 agonist = activates human CHRM1 receptor. 360,000 tested, 0.33% active. CHO-K1 hM1, Fluo-8 calcium fluorescence, agonist mode; 0% DMSO, 100% acetylcholine EC100. AID 588814. activation, % at 3 µM;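 active = activation above the run's mean compound activation plus 3 SD, cut at about 16% in these data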;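 note: peak over basal fluorescence ratio within a 140 s kinetic read after compound addition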
CHO-K1 Ca antag = counter-screen for M1 antagonists: effect in parental CHO-K1 cells. inhibition, % at 3 µM. ATP-induced calcium, Fluo-8 fluorescence. 360,000 tested, 0.6% active;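 active = inhibition above a per-plate cutoff, the plate's mean sample inhibition plus 3 SD, cut at about 24% in these data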
M1 antag = antagonists of human M1 muscarinic receptor; CHO-K1 hM1, Fluo-8 calcium fluorescence, ACh EC80 antagonist; 360,000 tested, 1.3% active; inhibition, % at 3 µM;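 active = percent inhibition above its own plate's cutoff, namely the mean of that plate's compound wells plus 3 SD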;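 note: peak over basal fluorescence ratio during 140 s after agonist addition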
A number is an active result; – = inactive; · = no result shown. Compounds with a hit are over-represented: about 2.3% of the library has one in this group of screens.

SMILES | M1 PAM parental | CHRM1 PAM | M1 ag parental | CHRM1 agonist | CHO-K1 Ca antag | M1 antag
COc1ccc(-c2nc(N3CCCCCC3)sc2C(=O)c2ccccc2)cc1 | – | – | – | – | 52.2 | –
O=C(CCc1nc(-c2ccccc2)no1)NC1CCCCCC1 | – | – | – | – | – | –
O=[N+]([O-])c1ccc(-c2nc(Nc3cccc(O)c3)c3ccccc3n2)cc1 | – | – | 20.3 | – | – | –
Cc1ccc(NC(=O)c2ncn(CCCNCCCc3ccccc3)n2)cc1C | – | – | – | 18 | – | –
CC1(C(=O)NS(=O)(=O)c2ccc(Cl)cc2)CCN1C(=O)C1(c2ccc(Cl)cc2)CCC1 (stereo not given) | – | – | – | – | – | –
CC1CN(C(=O)c2cccc(S(=O)(=O)N3CCN(c4ccc(F)cc4)CC3)c2)CC(C)O1 (stereo not given) | – | – | – | – | – | –
O=C(CCCN1C(=O)/C(=C/c2cccs2)SC1=S)Nc1cccc(O)c1 | – | – | – | – | – | 25
COc1cccc(CNCc2ccc(OC)c3ccccc23)c1OC | – | – | 22.5 | – | – | –
O=C(NCCN1CCOCC1)c1ccc2c(c1)N(Cc1ccccc1)C(=O)CS2 | – | – | – | – | – | 30
S=C(Nc1ccc(Cl)cc1)N(CCCN1CCOCC1)Cc1cccs1 | – | – | – | – | – | 45
O=C(COC(=O)C1(c2ccccc2)CC1)NNC(=O)c1ccccc1F | – | – | – | – | – | –
C(=C\c1ccccc1)/CN1CCN(C(c2ccccc2)c2nnnn2-c2ccc3c(c2)OCCO3)CC1 (stereo not given) | – | – | – | – | – | 95
Cc1nc(Cl)sc1C(=O)Nc1ccc(F)cc1 | – | – | – | – | – | –
C=CCN([C@H](C(=O)OC)C(C)C)S(=O)(=O)CCNCc1ccccc1 | – | – | – | – | – | –
CCOc1ccc(/C=C/C(O)=C2/C(=O)NC3(C)CC2c2ccccc2O3)cc1OC (stereo not given) | – | – | – | – | – | 44
COc1ccc2cc1Oc1ccc(cc1)CC1c3c(cc(OC)c4c3Oc3cc5c(cc3O4)CCNC5C2)CCN1C (stereo not given) | – | – | – | – | – | 91
CCOC(=O)Nc1ccc2c(c1)N(C(=O)CN(C)C)c1ccccc1S2 | – | – | – | – | – | –
Cc1cccc(C(=O)NNC(=S)NC(=O)c2ccccc2)c1 | – | – | 100 | 97 | 35 | –
Cc1ccc(NC(=O)COC(=O)c2cccc(C)c2[N+](=O)[O-])cc1S(=O)(=O)N1CCCCC1 | – | – | – | – | – | 28
CN(C)CCCCCNCCCNC(=O)/C=N\O | – | – | – | – | – | –
C[C@@H]1CN([C@H](C)CO)C(=O)CCCn2cc(nn2)CO[C@H]1CN(C)S(=O)(=O)c1cccs1 | – | – | – | – | 32 | –
O=C(NC1CCN(Cc2ccccc2)CC1)C1COc2ccccc2O1 (stereo not given) | – | – | – | – | – | 83.0
COc1ccccc1NS(=O)(=O)c1ccc(C)c(C(=O)N2CCCC2)c1 | – | 26.0 | – | – | – | –
O=C(NCCCN1CCOCC1)c1ccc(Sc2ccccc2Cl)c([N+](=O)[O-])c1 | – | – | – | – | – | 31.4
COc1ccc(C(CNC(=O)c2cc(S(=O)(=O)N3CCCC3)ccc2Cl)N2CCCC2)cc1 (stereo not given) | – | – | – | – | – | –
SMILES | M1 PAM parental | CHRM1 PAM | M1 ag parental | CHRM1 agonist | CHO-K1 Ca antag | M1 antag
CCOC(=O)c1ccc2c(c1)n(CC)c(/C=C/N(C)c1ccccc1)[n+]2CC | – | – | – | – | – | –
COC(=O)CC1C(=O)NCCN1C(=O)c1ccc(Cl)cc1 (stereo not given) | – | – | – | – | – | –
CCN(CC)CCC#CC(O)(c1ccccc1)c1ccccc1 | – | – | – | – | – | 99
COCCCN1C(=O)C(CC(=O)NCCN2CCOCC2)CC(C(=O)N2CCOCC2)=C1C (stereo not given) | – | · | – | · | – | ·
Cc1ccc(-n2nc3c(c2NC(=O)CC(C)C)CS(=O)C3)cc1 (stereo not given) | – | – | – | – | – | –
CCN1CCN(c2ccc(N3CCN(S(=O)(=O)c4cc([N+](=O)[O-])ccc4C)CC3)nn2)CC1 | – | – | – | – | – | 40
CC(/C=N/n1cnnc1)=C\c1ccccc1 | – | – | – | – | – | –
COc1ccc(C(=O)Nc2cccc(-c3csc(C)n3)c2)cc1S(=O)(=O)N1CCCC1 | – | – | – | – | – | 36
COc1ccc(CCNC(=O)Nc2cccc([N+](=O)[O-])c2)cc1OC | – | – | – | – | – | –
Cc1ccc(O)c(C2=NNC(c3ccc(Cl)cc3)C2)c1 (stereo not given) | – | – | – | 22.6 | – | 45.4
COc1cc(OC)cc(C2=Cc3ccc(OC)cc3C(CC(C)=O)N2c2ccc(C#CC3(O)CCCCC3)cc2)c1 (stereo not given) | – | · | – | · | – | ·
O=C(NC1CC2CCCC(C1)N2Cc1ccccc1)c1cccc(F)c1 (stereo not given) | – | – | – | – | – | 49
COC(=O)c1ccc(CSc2ncnc3ccccc23)o1 | – | – | – | – | 25 | –
Cc1cccc[n+]1CCCCCCCCCC[n+]1ccccc1C | – | – | – | – | – | –
COc1cc(/C=C2\SC(=S)N(C(Cc3ccccc3)C(=O)O)C2=O)ccc1O (stereo not given) | – | – | 15.2 | – | – | –
CCOC(=O)N1CCN(C(=O)c2ccc(OCC)c(OCC)c2)CC1 | – | – | – | – | 37.3 | –
CCN(CC)C(=O)C1CCCN(c2ncnc3c2cnn3-c2cccc(C)c2)C1 (stereo not given) | – | – | – | – | – | –
CC(C)(C)c1ccc(CNC(=O)C2CCCN2C(=O)Nc2ccccc2)cc1 (stereo not given) | – | – | – | – | – | –
C/C(N)=C(/C#N)C(=O)COC(=O)Cc1coc2ccc3ccccc3c12 | – | – | 19 | – | – | –
CC[n+]1c(/C=C/c2cc([N+](=O)[O-])ccc2O)ccc2ccccc21 | – | – | – | – | 23.9 | –
N#Cc1ccccc1OCCCN1CCC(Cc2ccccc2)CC1 | – | – | – | – | – | 35
CC(=O)CCc1ccc(OCCCCN2CCC(Cc3ccccc3)CC2)cc1 | – | – | – | – | – | 60
CCOC(=O)C1CCCN(C(=O)C2c3ccccc3Oc3ccccc32)C1 (stereo not given) | – | – | 20 | 79 | – | 35
CCCCC(=O)N(C)c1c(C)nc2ccc(C(=O)N(CC)CCN(C)C)cn12 | – | – | – | – | – | –
Cc1ccccc1NS(=O)(=O)c1ccc(C(=O)N2CCN(c3ccccn3)CC2)cc1 | – | – | – | – | – | –
